In PubChem BioAssay (NCI):
About 83,000 compounds went through this panel and 20% of them were active in at least one assay; those are over-represented in the sample as a whole.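 Treatment: one concentration, 48 hours, 96-well format. Scoring: percent growth, with anything below 10 considered active.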 Unmarked numbers belong to inactive results. Activity calls are given as the source filed them.

What was measured:
Assay in all cases: NCI-60 one-dose screen, 48 h (100 = growth as untreated, 0 = no growth, -100 = all killed)
Details in all cases: 10 µM unless noted
[1] = tested on: NCI-H23 lung
[2] = tested on: NCI-H226 lung
[3] = tested on: NCI-H322M lung
[4] = tested on: HOP-62 NSCLC
[5] = tested on: NCI-H460 lung
[6] = tested on: HOP-92 NSCLC
[7] = tested on: NCI-H522 lung
[8] = tested on: A549/ATCC NSCLC
[9] = tested on: 786-0 renal
[10] = tested on: COLO 205 colon
[11] = tested on: DU-145 prostate
[12] = tested on: K-562 leukemia
[13] = tested on: MALME-3M melanoma
[14] = tested on: MDA-MB-231 breast
[15] = tested on: RXF 393 renal
[16] = tested on: SF-268 CNS
[17] = tested on: SF-295 CNS
[18] = tested on: SF-539 CNS
[19] = tested on: UACC-257 melanoma
[20] = tested on: M14 melanoma

## COc1ccc(-c2nn(-c3ccc(NC(=O)c4ccc(Cl)c(C(F)(F)F)c4)cc3)cc2-c2ccncc2)cc1Cl
[1]
  growth: 30.2%
[2]
  growth: 70.5%
[3]
  growth: 51.5%
[4]
  growth: -24.9% (active)
[5]
  growth: 11.3%
[6]
  growth: -0.441% (active)
[7]
  growth: 30.6%
[8]
  growth: 31%
[9]
  growth: -55.7% (active)
[10]
  growth: -19% (active)
[11]
  growth: 45%
[12]
  growth: 0.122% (active)
[13]
  growth: 6.68% (active)
[14]
  growth: -29.6% (active)
[15]
  growth: -76% (active)
[16]
  growth: 14.5%
[17]
  growth: -30.3% (active)
[18]
  growth: 9.99% (active)
[19]
  growth: 51.2%
[20]
  growth: 13.3%

## CCOC(=O)C1CN(Cc2ccccc2)C(=O)C1=O (stereo not given)
[1]
  growth: 105%
[2]
  growth: 93.3%
[3]
  growth: 94.9%
[4]
  growth: 98.8%
[5]
  growth: 106%
[6]
  growth: 84.3%
[7]
  growth: 98.6%
[8]
  growth: 112%
[9]
  growth: 105%
[10]
  growth: 93.6%
[11]
  growth: 110%
[12]
  growth: 104%
[13]
  growth: 92.8%
[14]
  growth: 115%
[15]
  growth: 112%
[16]
  growth: 101%
[17]
  growth: 105%
[18]
  growth: 93.6%
[19]
  growth: 104%
[20]
  growth: 94.6%

## COc1ccc(NC(=O)COCCOCCNC[C@@H]2C(=O)O[C@H]3[C@H]2CC/C(COC(=O)OC/C2=C/CC[C@@]4(C)O[C@H]4[C@H]4OC(=O)[C@@H](CN(C)C)[C@@H]4CC2)=C\CC[C@@]2(C)O[C@@H]32)c(O)c1C(N)=O
[1]
  growth: 81.8%
[2]
  growth: 49.9%
[3]
  growth: 102%
[4]
  growth: 93.9%
[5]
  growth: 96%
[6]
  growth: -26.6% (active)
[7]
  growth: -75.7% (active)
[8]
  growth: 72.9%
[9]
  growth: -26.1% (active)
[10]
  growth: -27.9% (active)
[11]
  growth: 57%
[12]
  growth: 5.46% (active)
[13]
  growth: -21.1% (active)
[14]
  growth: 21.8%
[15]
  growth: -40.5% (active)
[16]
  growth: 91.5%
[17]
  growth: 105%
[18]
  growth: 46.4%
[19]
  growth: 40.5%
[20]
  growth: 53.9%

## COc1cc(/C=C\c2cc(/C=C\c3ccc(O)c(OC)c3)n(C(=O)CNc3ccccc3OC)n2)ccc1O
[1]
  growth: 69.7%
[2]
  growth: 86%
[3]
  growth: 90.5%
[4]
  growth: 86.4%
[5]
  growth: 81.6%
[6]
  growth: 81.8%
[7]
  growth: 21.9%
[8]
  growth: 83.7%
[9]
  growth: 97.4%
[10]
  growth: 107%
[11]
  growth: 95.3%
[12]
  growth: 19.4%
[13]
  growth: 47.9%
[14]
  growth: 87%
[15]
  growth: 90.2%
[16]
  growth: 58.9%
[17]
  growth: 85.1%
[18]
  growth: 42%
[19]
  growth: 85.5%
[20]
  growth: 35.4%

## O=S1(=O)N(CCNc2nccc(-c3c(-c4cccc(O)c4)nc4sccn34)n2)CCN1Cc1ccccc1
[1]
  growth: 84.1%
[2]
  growth: 71.2%
[3]
  growth: 101%
[4]
  growth: 143%
[5]
  growth: 42%
[6]
  growth: 119%
[7]
  growth: 52.1%
[8]
  growth: 65.2%
[9]
  growth: 78.3%
[10]
  growth: 46.4%
[11]
  growth: 74.1%
[12]
  growth: 46.1%
[13]
  growth: 50.8%
[14]
  growth: 52.6%
[15]
  growth: 68.6%
[16]
  growth: 86%
[17]
  growth: 62.8%
[18]
  growth: 63.9%
[19]
  growth: 37.2%
[20]
  growth: 28.4%

## CC(=O)CC/C=C(\C)[C@H](O)[C@H](C)C(=O)O[C@H]1C[C@H](C)C=C2C=C[C@@]3(C)O[C@@H](O)CC(=O)[C@]3(C)[C@H]21
[1]
  growth: -35.8% (active)
[2]
  growth: -50.5% (active)
[3]
  growth: -17.6% (active)
[4]
  growth: -31.8% (active)
[5]
  growth: -16.6% (active)
[6]
  growth: -32.5% (active)
[7]
  growth: -43.4% (active)
[8]
  growth: -10.6% (active)
[9]
  growth: -49.7% (active)
[10]
  growth: -45.6% (active)
[11]
  growth: -22% (active)
[12]
  growth: -8.89% (active)
[13]
  growth: -82.5% (active)
[14]
  growth: -39.2% (active)
[15]
  growth: -88% (active)
[16]
  growth: -21.5% (active)
[17]
  growth: -22.7% (active)
[18]
  growth: -35.2% (active)
[19]
  growth: -33.7% (active)
[20]
  growth: -84.2% (active)

## COc1ccc(-c2nnc(NC(=O)CN3CCN(c4cc5c(cc4F)c(=O)c(C(=O)O)cn5C4CC4)CC3)s2)cc1OC
[1]
  growth: 96.3%
[2]
  growth: 87.8%
[3]
  growth: 98.2%
[4]
  growth: 95.6%
[5]
  growth: 101%
[6]
  growth: 106%
[7]
  growth: 89.1%
[8]
  growth: 100%
[9]
  growth: 88.1%
[10]
  growth: 104%
[11]
  growth: 113%
[12]
  growth: 89.9%
[13]
  growth: 98.9%
[14]
  growth: 102%
[15]
  growth: 105%
[16]
  growth: 97.7%
[17]
  growth: 103%
[18]
  growth: 96.8%
[19]
  growth: 98%
[20]
  growth: 97.7%

## CC(=O)Oc1ccc(C(OC(C)=O)OC(C)=O)cc1
[1]
  growth: 95.4%
[2]
  growth: 108%
[3]
  growth: 98.9%
[4]
  growth: 95%
[5]
  growth: 111%
[6]
  growth: 113%
[7]
  growth: 85.4%
[8]
  growth: 108%
[9]
  growth: 95.3%
[10]
  growth: 112%
[11]
  growth: 103%
[12]
  growth: 89.6%
[13]
  growth: 105%
[14]
  growth: 114%
[15]
  growth: 115%
[16]
  growth: 93.3%
[17]
  growth: 99.1%
[18]
  growth: 99.7%
[19]
  growth: 107%
[20]
  growth: 99.3%
